Activity calls are given as the source filed them.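 The calls were made as follows: active = cell event count below 40, meaning activity score above 60 where score is 100 minus count; inactive = the rest.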
Assay: LNCaP cell loss by flow event count, confirmation, cytotoxicity control for prostate differentiation activator project, single point (AID 1076);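 also: counts scatter-gated live cells after medium removal discards detached dead cells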
Conditions: flow cytometry event count, 4 d, at 100 µM, active compounds read low

| Structure (SMILES) | cell event count |
| --- | --- |
| COc1ccccc1CNC(=O)C1CCN(Cc2nc(-c3cccc(Cl)c3)oc2C)CC1 | 9 (inactive) |
| Cc1oc(-c2ccccc2F)nc1CN1CCC(C(=O)NCc2cccnc2)CC1 | 290 (inactive) |
| CCCCOc1ccccc1NC(=O)Cn1c(-c2nonc2N)nc2ccccc21 | 99 (inactive) |
| Cc1ccc(NC(=O)CCNS(=O)(=O)c2ccc3c(c2)oc(=O)n3C)c(C)c1 | 350 (inactive) |
| Cc1cc(=O)n2nc(N3CCCC(C(=O)NCCCN4CCc5ccccc5C4)C3)sc2n1 (stereo not drawn) | 259 (inactive) |
| COc1ccc(CC(=O)Nc2ccc(-c3nnc(-c4ccc(C)cc4)o3)cc2)cc1 | 24 (inactive) |
| CCC(=O)N(Cc1ccco1)c1nc(-c2cc(OC)ccc2OC)cs1 | 227 (inactive) |
| Cn1c(C(=O)NCCC2=CCCCC2)cc2c(=O)n3ccccc3nc21 | 191 (inactive) |
| O=C(CCn1c(=O)[nH]c2ccccc2c1=O)NCCCN1CCN(c2cccc(Cl)c2)CC1 | 14 (inactive) |
| Nc1cccc2cnccc12 | 241 (inactive) |
| CCCOc1ccc2nc(NC(=O)OC)[nH]c2c1 | 12 (inactive) |
| Cc1cccc(-c2nc(CN3CCCC(C(=O)NC4CCCC4)C3)c(C)o2)c1 (stereo not drawn) | 29 (inactive) |
| Cc1nc2c3cnn(-c4ccccc4)c3ncn2n1 | 159 (inactive) |
| Cc1ccc(C)c(N2CCN(C(=O)CCNC(=O)Cn3ccc4ccccc4c3=O)CC2)c1 | 76 (inactive) |
| CCOC(=O)c1sc2ncnc(N3CCN(c4ccc(OC)cc4)CC3)c2c1C | 16 (inactive) |
| N=c1n(CCO)c2ccccc2n1CCOc1ccc(Cl)cc1Cl | 18 (inactive) |
| Cc1oc(-c2ccc(Cl)cc2)nc1CN1CCC(C(=O)NCCCN2CCCC2=O)CC1 | 51 (inactive) |
| Nc1ccc(-c2nc3c(Cl)c(N)ccc3[nH]2)cc1 | 183 (inactive) |
| CCOC(=O)N1CCC(NC(=O)c2cc3c(-c4ccc(OC)c(OC)c4)nn(C)c3s2)CC1 | 151 (inactive) |

| Structure (SMILES) | cell event count |
| --- | --- |
| O=C(NCCCN1CCN(c2ccc(F)cc2)CC1)c1cccc(N2CCCC2=O)c1 | 206 (inactive) |
| O=C(NCCc1c[nH]c2ccccc12)C(F)(F)C(F)F | 111 (inactive) |
| COc1cc2c(C(=O)NCCCN3CCN(c4cccc(Cl)c4)CC3)cn(C)c(=O)c2cc1OC | 15 (inactive) |
| Cc1cc(N2C(=O)C3C4C=CC(C4)C3C2=O)ccc1Br (stereo not drawn) | 272 (inactive) |
| COc1ccc(/C=N/c2nc3ccccc3n2C)cc1OC | 90 (inactive) |
| COc1ccc(CCNC(=O)C2CCCN(Cc3nc(-c4ccccc4C)oc3C)C2)cc1OC (stereo not drawn) | 12 (inactive) |
| CS(=O)(=O)c1nc(-c2cccs2)cc(C(F)(F)F)n1 | 53 (inactive) |
| Cc1ccc2c(c1)c1c(n2CC(O)CNC(CO)(CO)CO)CCCC1 (stereo not drawn) | 70 (inactive) |
| CCCS(=O)(=O)N1CCCC(C(=O)NCCCN2CCN(c3ccc(F)cc3)CC2)C1 (stereo not drawn) | 49 (inactive) |
| CCOc1ccc(C(=O)Nc2ccc(Cl)cn2)cc1Cl | 41 (inactive) |
| CN1CCN(c2cc3c(c4c2[nH]c2ccccc24)C(=O)CC(C)(C)C3)CC1 | 31 (inactive) |
| CCOC(=O)C1CCN(S(=O)(=O)c2ccc(-c3nc4ccccc4s3)s2)CC1 | 70 (inactive) |
| CN(C)c1ccc(CNC2CC(C)(C)NC(C)(C)C2)cc1 | 130 (inactive) |
| Cc1ccc(C)c2[nH]c(=O)c(CN(CCN3CCCC3)C(=O)Nc3cccc(Cl)c3)cc12 | 5 (inactive) |
| CCN1CCN(CCNC(=O)C2CCCN(Cc3nc(-c4cccc(Cl)c4)oc3C)C2)CC1 (stereo not drawn) | 14 (inactive) |
| COc1ccc(-c2oc3ncn(CCN4CCOCC4)c(=N)c3c2-c2ccc(OC)cc2)cc1 | 26 (inactive) |
| COc1ccc(S(=O)(=O)Nc2ccc(F)c(Cl)c2)cc1OC | 18 (inactive) |
| CCOC(=O)N1CCN(S(=O)(=O)c2ccc(C(=O)Nc3nc4ccccc4s3)cc2)CC1 | 145 (inactive) |
| CN(C)c1ccc(-c2nn3c(-c4ccc(Cl)cc4Cl)nnc3s2)cc1 | 6 (active) |
